Hit rate of the full screen: of about 69,000 compounds, about 8,600 (12%) showed an effect of 50% or more. The sample holds strong results, similar compounds and a random draw of the others, so the mix is not that of the screen.
Tested on: Plasmodium berghei
Assay: Screen against P. berghei liver stage (PbLuc), transformed with Luciferase, at 10uM
Format: functional, HepG2
Conditions: tested at 10 uM

Structure (SMILES)	INHIBITION [%]
O=C(NCCc1noc(-c2ccccn2)n1)NCC1CCCC1	-18.3
O=C(COCCOc1ccccc1)NC1CCN(c2ccccn2)CC1	-10.7
COc1cc(NC(=O)C2CC(=O)N(c3cccc(F)c3)C2)ncn1 (stereo not given)	6.34
N#CC1CCCN(c2ncnc3c2CCN(Cc2ccccc2)CC3)C1 (stereo not given)	67.8
Cc1nc2ccccc2nc1NCc1nnc2n1CCC2	52.9
COCC1CN(Cc2csc(C)n2)Cc2nccn2C1 (stereo not given)	4.61
CN1CCC2(C=C(C(=O)N3CCCC3)c3ccccc32)CC1	26.4
O=C(NC[C@H]1OC[C@@H](NC2CCCCC2)[C@@H]1O)Nc1ccccc1	26
Nc1ccnc(CNc2cc(F)ccc2OCC2CCCO2)n1 (stereo not given)	54.4
CN(Cc1ccoc1)c1ccc(-c2nccn2C)nn1	-120
O=C(c1cnco1)N1CCC(Cc2cccc3ncccc23)CC1	44.9
CNc1nc(C2CCCN(C(=O)C(C)(C)OC)C2)nc2c1CN(C)CC2 (stereo not given)	-12.9
CN(C)c1ccc(C(=O)Nc2ccn(CCc3ccncc3)n2)cc1	5.91
O=C(COc1ccc(F)cc1)N1CCCSCC1CN1CCOCC1 (stereo not given)	25.3
O=C(Nc1ccccn1)C1CC(=O)N(Cc2ccccn2)C1 (stereo not given)	-87.6
N#Cc1cnn(-c2ccc(C(=O)Nc3ccccn3)cc2)c1N	28.7
CN1CCCc2c1nc1c(c2N)CCCC1	7.38
CS(=O)(=O)Cc1cc(Cl)c2c(c1)OCCCO2	50.1
Cc1ccc(S(=O)(=O)N(CC(N)=O)CC(C)C)cc1C	-14.2
Cc1cccc(Oc2nccnc2C2CCN(C(=O)C(C)(C)N)CC2)c1	47.1
c1ccc(CN2CCC(NCCSc3ncn[nH]3)C2)cc1 (stereo not given)	42.3
CN1C(=O)CCC12CCN(c1ccc(C#N)cn1)CC2	38.5
Cc1cc(C)n(-c2cncc(NCCNC(=O)C3CCCC3)n2)n1	45.2
Cn1cc(-c2ncc3c(c2C(=O)O)CCN(CC2CC2)C3)cn1	46.6
O=c1cc(CSc2nnc[nH]2)nc2sc3c(n12)CCCC3	16.5
Cc1ccccc1C(=O)NC1CCN(Cc2ncc(C(C)(C)C)o2)CC1	66.1
Cn1cc(CN2CCc3onc(COCC4CC4)c3C2)cn1	5.96

Structure (SMILES)	INHIBITION [%]
CCc1cnc(CN(C(C)=O)C2CCN(Cc3nccn3C)C2)o1 (stereo not given)	-6.865
Cn1ccc(C(=O)N2C[C@@H]3CCN(c4cnccn4)C[C@@H]3C2)n1	24
CC(C)Oc1ccc(CN2CCC(c3n[nH]c4ncccc34)CC2)cc1	70.1
N#Cc1ccc(N2CCC3(CCCN(c4ccccn4)C3)C2)nc1 (stereo not given)	12.1
Cc1nc[nH]c1CN(C)Cc1cnn(-c2ccc(F)cc2)c1	-5.22
COCCCNC(=O)CN(C)C1CCCN(c2cccnn2)C1 (stereo not given)	-14.7
CN(C)CCn1c2c(ccc1=O)CCN(C(=O)c1ccoc1)CC2	-73.5
CSCc1cc(F)ccc1CNCc1cccc(O)c1	5.15
Cc1cc(NC(=O)C(C)Cn2cncn2)no1 (stereo not given)	-1.445
CCS(=O)(=O)CCN(C)C(=O)NC(C)c1ccc(C)s1 (stereo not given)	22.6
Cc1ccc(CN2CCCC3(CCN(Cc4ccoc4)CC3)C2)cc1	82.8
COC[C@]1(O)CCN(C2CCN(c3ccc(Cl)cc3)CC2)CC1(C)C	29.4
O=C(c1cscn1)N1CCCC(n2cncn2)C1 (stereo not given)	-17.4
CCC(NC(=O)C1CCN(C(C)C)CC1)c1cn2cccnc2n1 (stereo not given)	57.5
c1cnc2c(C3CCN(Cc4ccsc4)CC3)n[nH]c2n1	64.8
Cn1cc(C(=O)NC[C@@H]2OC[C@H]3CN(S(C)(=O)=O)CC[C@H]32)cn1	18.5
O=C(Cc1ccccc1)N1CCN(Cc2noc(C3CC3)n2)CC1	1.77
NC(=O)Cn1cc(NC(=O)N2CCN(c3ccc(F)cc3)CC2)cn1	7.333
CC(=O)NC(=O)C1(CCCc2ccncc2)CCN1 (stereo not given)	12.3
COc1cn(CC(=O)N2CCN(c3ccc(F)cc3)CC2)c(C)cc1=O	39.6
CCCc1ccc2oc(C(=O)N3CCN(CCOC)CC3)c(C)c2c1	-13.1
Cc1ccc2nc(C)cc(C(=O)N3C[C@H]4CCC[C@@]4(CO)C3)c2c1	75.7
CC(=O)N1CCC2(CC1)COCCN2Cc1ccc(F)cc1	34.7
CCC1=N[C@@]2(CC[C@@H]3CN(C(=O)Nc4ccccc4)C[C@@H]32)C(=O)N1C	26.3
O=C(NCc1ccc2c(c1)CCCO2)c1ccc(C2CCNC2)cc1 (stereo not given)	50.4
CC(=O)NCCC(=O)NC(C)c1sc(-c2ccccc2F)nc1C (stereo not given)	29.3
CCn1ncc2c1CN(C(=O)c1ccc3c(c1)OCO3)CC2COC (stereo not given)	50.7

Structure (SMILES)	INHIBITION [%]
Cc1cncc(C2CCN(Cc3cnc(C)nc3)CC2)n1	36.44
O=C(c1cscn1)N1CCc2ncc(CN3CCCC3)n2CC1	23.1
Cc1ccc(CNC(=O)CN2CCOC(Cn3cccn3)C2)s1 (stereo not given)	-45.4
CCc1c(C)n(CC(C)=O)c2nc3ccccc3n2c1=O	4.66
CN1CCCC1c1ccc(C(=O)Nc2c3c(nn2C)CCC3)s1 (stereo not given)	56
c1ccc(Cn2cc3c(n2)C(CNCc2ccco2)OCC3)nc1 (stereo not given)	-4.86
CN(Cc1cnn(C)c1)S(=O)(=O)N1CCCC1c1ccco1 (stereo not given)	52.2
Cn1cnc2cc(C(=O)N3CCN(CCO)[C@@H]4CS(=O)(=O)C[C@@H]43)ccc21	73.6
CN(C)C(=O)NC1COC2(CCN(Cc3ccc(Cl)c(F)c3)CC2)C1 (stereo not given)	39.2
Cn1c(Cn2ccnc2)nnc1C1CCN(C(=O)c2ccoc2)CC1	-62.8
Cc1ccc(CN2CCC3(CCC(=O)N3CC(=O)N(C)C)CC2)s1	-29.5
CCC(CNS(=O)(=O)c1cccc(C(=O)OC)c1)N1CCCC1 (stereo not given)	-39.2
Cc1cn(Cc2ccc(F)c(F)c2)nc1N	70.8
CN(CC(=O)N1CCCCC1Cn1cccn1)Cc1ccccc1 (stereo not given)	23.5
CCN1CCN(C(=O)c2cc(-c3cccs3)cs2)CC1	-15.5
c1cnc(N2CCO[C@H]3CN(Cc4csnn4)C[C@H]32)cn1	23.3
CC(C)n1ncc2c1NC(=O)CC21C(=O)Nc2c(Cl)cccc21 (stereo not given)	-75.8
Cc1nc(C)n(CC2CCCN(CC(=O)Nc3cc(C)on3)C2)n1 (stereo not given)	-18.945
CC(OCC1CC1)C(=O)NCCC(=O)Nc1ccccn1 (stereo not given)	1.74
CC(c1cc(F)ccc1F)N(C)Cc1nc2c(cnn2C)c(=O)[nH]1 (stereo not given)	16.34
CN1CCN(C2CCN(CCOc3ccc(Cl)cc3)CC2)C1=O	36.1
CCOc1c(Br)cc(C2c3c(n[nH]c3C)N=C3COC(=O)C32)cc1OC (stereo not given)	72.4
O=C(NCc1cnc2n1CCN(CC1CC1)C2)C1CC1	-30
CCc1ncc(-c2nccn2-c2cccc(CC(=O)O)c2)cn1	16.3
COCCOCC(=O)NC1CCN(c2ccccn2)CC1	51.3
CC(=O)c1nn(-c2ccccc2)c(C)c1C(C)=O	10.6
CN(C)CCN1CC[C@@H]2[C@@H]1CCN2C(=O)c1cccc(Cl)c1	40.4

Structure (SMILES)	INHIBITION [%]
O=C1CC[C@H]2[C@H](CCN2C(=O)c2ccc[nH]2)N1CCN1CCOCC1	-14.4
CC1CN(Cc2cnn(C)c2)CCN1c1ccc2nncn2n1 (stereo not given)	10
CC(C)[C@@H]1CN(Cc2ccccn2)C[C@H]1NS(=O)(=O)N(C)C	9.72
Cc1ncc(C(=O)NCCNC(=O)c2ccccc2)s1	0.411
CN1CCCC1c1nccnc1-c1ccc(C(=O)O)cc1 (stereo not given)	-14.2
COCC(=O)N1CCC(c2nc3ccc(-c4ccncc4)cn3n2)CC1	53.4
CCc1[nH]c2c(CNc3nccc(N)n3)cc(C)cc2c1C	37.4
O=C(c1cccs1)N1CCC2(CC1)CN(c1cncnc1)C(=O)CO2	48.6
COCCn1cc2c(n1)C(CNCc1ccco1)OCC2 (stereo not given)	-11.5
COC(=O)c1cccn1C1CCN(CCN2C(=O)CCC2=O)CC1	1.75
C=CNC(=O)c1nnc2ccc(N3CCOCC3)cc2n1	11
Cn1ccnc1CN1CCC2(CC1)CN(c1ccccc1)C(=O)CO2	-4.88
Cc1noc([C@]23COC[C@H]2CN(C(=O)N2CCCC2)C3)n1	15.8
CCN(C)S(=O)(=O)c1ccc(Cl)cc1C#N	33.2
CN(C(=O)CCc1ccncc1)C1CCCN(CCc2ccccc2)C1 (stereo not given)	-8.07
CCn1ccnc1CN1CCCC1Cn1cc(C)cn1 (stereo not given)	-53.5
c1coc(CN2C[C@@H]3OCCN(CC4CCCO4)[C@@H]3C2)c1 (stereo not given in full)	41.6
N#Cc1ccc(CNCCS(=O)(=O)N2CCc3ccccc32)cc1	60.3
CCN1CCC2(CC1)NC(=O)c1cc(Br)ccc1-n1nnnc12	33.3
FC(F)C(F)(F)COCc1ncnn1-c1ccc2c(c1)OCO2	-98.6
CN1CCN(C(=O)CCn2c(C(F)(F)F)cc3cccnc32)CC1	-15.3
COCc1cc(N(C)Cc2ncnn2C)nc(C(C)(C)C)n1	50.8
Cc1nn(C)c2nc(-c3ccccn3)nc(NCCC3CCCN3C)c12 (stereo not given)	11.2
CCC(=O)NCC(CC)Oc1cccc(F)c1 (stereo not given)	23
